Laboratory results as given in PubChem BioAssay AID1159524 (National Center for Advancing Translational Sciences (NCATS), 2015).
Hit rate of the full screen: of about 410,000 compounds, about 5,100 (1.2%) were called active. Inconclusive results (about 8%) are left out. This is one part of a sample in which actives are shown more often than they occur. Values without a mark were called inactive. Calls follow the shape of the full dose curve; tested in HEK293T cells.

assay: High Throughput Screening for Foot and Mouth Disease Virus Antivirals; conditions: FMDV antiviral cell-based qHTS; series mostly up to 57.9 µM; activity change, negative = inhibition: at the top concentration; also: read-out not given here; nearly all actives have a fitted effect of over 45% in size
% is scaled to controls: 0 for no effect and ±100 for the full control effect; potency is read from the fitted curve at half-maximal effect.

SMILES	Potency	activity change, negative = inhibition
CCOC(=O)c1c(NC(=O)COC(=O)c2ccc(S(=O)(=O)C(F)F)cc2)sc(C(=O)N(C)C)c1C	–	0.764%
CC(C)CCn1c(CN(C)Cc2ccccc2)nc2c1c(=O)n(C)c(=O)n2C	39.8 µM (active)	–
N#CC1=C(N)Oc2cc(O)ccc2C1C1CCCCC1 (configuration not stated)	–	-23.5%
CCN(CC(=O)NCCc1ccccc1)S(=O)(=O)c1ccc(C)cc1	–	-8.3%
Cn1c(=O)c2c(nc(SCC(=O)Nc3ccc(F)cc3)n2Cc2ccccc2)n(C)c1=O	–	0%
CCOC(=O)C1CCCN(C(=O)c2cncc(Br)c2)C1 (configuration not stated)	–	-6.75%
Cc1cccc2nc(CSc3nc4[nH]ncc4c(=O)n3-c3cccc(Cl)c3)cc(=O)n12	15.8 µM (active)	–
COc1ccccc1C1CN(CCNC(=O)C2=CCCC2)Cc2ccccc2O1 (configuration not stated)	–	34.4%
Cc1cccc(NC(=O)Cn2c(C(F)(F)F)nc3ccccc32)c1C	–	-0.0408%
Cn1nnnc1SCCCNCc1cccc(OCc2ccc(Cl)cc2)c1	–	-12.9%
CCn1c(C(=O)Nc2cc(Cl)ccc2C)cc2sc(Cl)cc21	–	14.9%
COc1ccccc1-c1cc(C(F)(F)F)nc(S(=O)(=O)CCCC(=O)Nc2cc(C)ccc2O)n1	–	-17.4%
Cc1nc2ccc(NC(=O)c3cccc(S(=O)(=O)N4CCOCC4)c3)cc2s1	31.6 µM (active)	–
Cc1ccc(OCC(=O)Nc2ccc(N3CCN(C(=O)c4ccco4)CC3)cc2)c(C)c1	15.8 µM (active)	–
CCC1(C2CCN(C(=O)c3cccc(F)c3F)CC2)NC(=O)N(CCc2scnc2C)C1=O (configuration not stated)	–	7.43%
CC1C(O)CC2C(C(=O)O)=CO[C@@H](O[C@H]3OC(CO)C(O)C(O)C3O)C21 (some centres not stated)	–	-6.83%
O=c1c2ccccc2nc2n1C(CSCc1cccc(C(F)(F)F)c1)CS2 (configuration not stated)	5.62 µM (active)	–
COc1ccc(CNC(=O)c2ccc(NC(=O)N3CC4CCCN4c4ccccc43)cc2)cc1 (configuration not stated)	–	-8.63%
COc1ccc2c(c1)c(=Cc1ccc(N(C)C)cc1)c1cc(-c3ccccc3)[n+](C)n12	14.1 µM (active)	–
CC1=C(C(=O)OCc2ccccc2)C(c2ccco2)n2ncnc2N1 (configuration not stated)	28.2 µM (active)	–
CCCCC/C=C\C/C=C\CCCCCCCCCC(=O)O	–	-17.4% [at 6.7 µM]
COCCn1c(=O)c(CCc2ccccc2)nc2cncnc21	–	14.5%
COc1ccccc1-n1nnnc1S(=O)(=O)Cc1ccc(Cl)cc1	10 µM (active)	–
CCOC(=O)C1CCN(C(=O)Nc2cccc(OC)c2)CC1	–	20%

SMILES	Potency	activity change, negative = inhibition
Cn1cnc([N+](=O)[O-])c1Nc1ccccc1O	–	-7.23%
Cc1nnc(SCCCCSc2nnc(C)c(=O)[nH]2)[nH]c1=O	–	-7.02%
Cc1nc2cc(NC(=O)[C@@H]3C[C@@H](Sc4ccccn4)CN3Cc3ccccc3C)ccc2s1	–	-2.38%
Cc1ccc(CSc2nc3ccsc3c(=O)n2CCC(C)C)cc1	–	-28.8%
COc1cc(NC(=O)Cn2c(=O)n(Cc3ccco3)c(=O)c3oc4ccccc4c32)cc(OC)c1	–	-14.1%
CC(C)C(=O)NC(C)c1nnc2n1CCN(Cc1cccc3ncccc13)CC2 (configuration not stated)	–	-10.8%
Cc1ccn(CCC(=O)N2c3ccccc3CC2C)n1 (configuration not stated)	–	-5.82%
O=c1c2sccc2nc(SCc2cc(=O)n3ccccc3n2)n1-c1ccc(Br)cc1	–	0%
COc1ccc(CNc2ncncc2-c2ccccc2OC)c(OC)c1	–	-28%
COc1cccc(-c2nc(Nc3ccncc3)c3ccccc3n2)c1	–	-29.5%
CNc1nc(-c2ccccc2OC)nc2ccccc12	–	-11.7%
O=C1NS(=O)(=O)c2ccccc21	–	-10%
O=C(/C(=C/c1cccc(Cl)c1)c1nc2ccccc2[nH]1)c1ccccc1	7.94 µM (active)	–
O=C(CNC(=O)c1ccc(Br)o1)NCC1CCCO1 (configuration not stated)	–	-17%
O=C(Nc1ccccc1)N[C@H]1C[C@H](C(=O)O)Nc2cc(Cl)cc(Cl)c21	–	-14.8%
CC1(C)CC(N2CCN(C(c3ccccc3)c3ccccc3)CC2)=CC(=[N+]2CCCCC2)C1	2.82 µM (active)	–
COC(=O)C(c1ccccc1)N1CCCCCC1 (configuration not stated)	–	-7.95%
Cc1cccc(-n2ncc(C(=O)N3CCN(c4ccc(Cl)cc4)CC3)c2C2CCN(C(=O)OC(C)(C)C)CC2)c1	–	-12.8%
CCCOc1ccc(C(=O)C(CCC(CNCC)C(=O)c2ccc(OCCC)cc2)CNCC)cc1 (configuration not stated)	28.2 µM (active)	–
CC(=CCOc1ccc2ccc(=O)oc2c1)C1=CC(=O)C(C)(C)O1	28.2 µM (active)	–
COc1ccc(C2Oc3c(I)c(OC)cc(OC)c3CC2O)cc1OC (configuration not stated)	–	3.52%
Cc1ccc(C(=O)Nc2ccc(OCc3cc(=O)n4c(C)csc4n3)cc2)cc1	–	-2.45%
Cc1cc(-c2ccnc(-n3ncc(C(=O)NC(C)(C)CO)c3C3CC3)n2)c(C)s1	–	6.73%
